Results published in PubChem BioAssay (NCATS).
Results filed as inconclusive are left out. Calls of active or inactive are those of the source. The call rests on the fitted dose curve; in most records, active means well fitted curve in the direction sought with a large enough effect; inconclusive means small, poorly fitted or top-dose-only effect, or effect the other way, or another doubt; inactive means no such curve, though single readings can be large or run the other way.

Test: 10-beta competent E. coli microbial cell viability qHTS against the NCATS CANVASS Library (AID 1347376)
Settings: E. coli 10-beta viability, BacTiter-Glo ATP luminescence, overnight; series mostly up to 46.1 µM
Text: Natural products and their derivatives continue to be wellsprings of nascent therapeutic potential. However, many laboratories have limited resources for biological evaluation, leaving their previously isolated or synthesized compounds largely or completely untested. To address this issue, the Canvass library of natural products was assembled (https://tripod.nih.gov/canvass), in collaboration with academic and industry researchers, for quantitative high-throughput screening (qHTS) across a diverse set of cell-based and biochemical assays. The pure (>85% purity by liquid chromatography/mass spectrometry [LC/MS]) Canvass library of 346 natural products were submitted by 45 academic laboratories and companies around the world. We collected pure natural products to circumvent deconvolution and structure elucidation due to time and resource limitations. The library was formatted into 1536-well plates and evaluated in 50 qHTS (in an 11-pnt concentration series) bioassays with broad scope of disease-relevant mechanisms. The resulting data set from 50 different assays was then systematically analyzed to identify overall trends and specific natural products with interesting biological activities. Reported herein are the results of each individual qHTS and their corresponding assay protocol. The BacTiter-Glo microbial cell viability assay is a homogeneous method for determining the number of viable bacterial cells in culture based on quantitation of the ATP present. ATP is an indicator of metabolically active cells. The homogeneous assay procedure involves adding a single reagent (BacTiter-GloTM Reagent) directly to bacterial cells in medium and measuring luminescence. National Center for Advancing Translational Sciences (NCATS), Rockville, MD National Institute of Health (NIH), Bethesda, Maryland
10-beta competent E.coli cytotoxicity protocol: 1. In a 1536 well, tissue culture treated white solid bottom plates (Greiner Bio-One North America), 5 uL of 10-beta competent E. coli suspension (0.9 OD culture diluted 0.2 OD) was dispensed into columns 1, 2, and 5-48 using the Multidrop Combi dispenser (Thermo Fisher Scientific). 2. Controls and compounds were pin transferred (~23 nL volume) to the assay plates via Wako Pin-tool (Wako Automation, Richmond VA) equipped with a 1536 pin head. The compounds were transferred to columns 5-48 resulting in a final concentration ranging from 0.17nM to 92uM. Daunomycin was used as a control in various concentrations (1mM working concentration; 1:2 dilution; 16 points; n=2; column 2, rows) for a final concentration range of 0.2 nM to 9.2 uM. 3. The assay plates were incubated overnight at 37C, 5% CO2, 95% humidity. 4. 2.5 uL of BacTiterGlo solution (Promega) was then added to the assay plates (column 1-48, rows 1-32). The assay plates were incubated at room temperature for 20 min. 5. Luminescence signal was acquired via the ViewLux plate reader using a clear emission filter, 2 second exposure and 2x binning settings.
In the case of `COc1ccc(C23Oc4cc(OC)cc(OC)c4[C@](O)([C@H](c4ccccc4)C2C(=O)NCCCCNC(=O)c2ccccc2)[C@@H]3O)cc1` (stereo partly specified), the outcome is reported as “inactive”. For `O=C(c1ccccc1O)c1[nH]c(Cl)c(Cl)c1-n1c(C(=O)c2ccccc2O)cc(Cl)c1Cl`, the outcome was “inactive”. For `CO[C@@H](/C=C/CC/C=C/C(=O)O)[C@@H](O)[C@H](C)/C=C(\C)[C@@H](O)[C@H](C)C(=O)CCCC1CC(=O)NC(=O)C1`, the outcome was “inactive”. For `COc1ccc2c3c([nH]c2c1)C(C)=NCC3`, the outcome was “inactive”. With `NCCc1ccccc1` the outcome was “inactive”. For `CC1=CC2CC[C@@H]3[C@@H](C)C[C@H](C)[C@@H](C1)N23` (stereo partly specified), the outcome was “inactive”. With `CC1=CC(=O)C2=C(C)C[C@H](O)[C@@H]3[C@H](OC(=O)[C@@H]3C)[C@@H]12` the outcome was “inactive”. For `CC(=O)N[C@H]1CCN2CCC[C@H]12`, the outcome was “inactive”. In the case of `C/C=C1/CN2CC[C@]34C(=Nc5ccccc53)[C@@H]2C[C@@H]1[C@H]4C(=O)OC`, the outcome is reported as “inactive”. With `COC(=O)C1=C2Nc3ccccc3[C@@]23CCN2CC(C(C)=O)C1C[C@H]23` (stereo partly specified) the outcome was “inactive”. For `CCC(=O)CCCCC[C@@H]1NC(=O)[C@H]2CCCCN2C(=O)[C@H]([C@@H](C)CC)NC(=O)[C@H](Cc2cn(OC)c3ccccc23)NC1=O`, the outcome was “inactive”. For `c1ccc2c3c([nH]c2c1)CNCC3`, the outcome was “inactive”. With `CCCC[C@@H]1CC[C@H]2CCCC(CCC)N12` (stereo partly specified) the outcome was “inactive”. For `CNCCc1ccccc1`, the outcome was “inactive”. For `CCCCC[C@@H]1OC(=O)[C@@H](C)N(C)C(=O)[C@H](CCCCC)OC(=O)C(C)N(C)C(=O)[C@H](CCCCC)OC(=O)[C@@H](C)N(C)C(=O)[C@H](CCCCC)OC(=O)C(C)N(C)C1=O` (stereo partly specified), the outcome was “inactive”. With `CNCCc1c[nH]c2ccccc12` the outcome was “inactive”. In the case of `C=C1[C@@H](C)[C@H]2[C@H](Cc3ccccc3)NC(=O)[C@]23OC(=O)/C=C/[C@H](O)CCC[C@@H](C)C/C=C/[C@H]3[C@@H]1O`, the outcome is reported as “inactive”. With `COc1ccc2c(c1)[nH]c1c(C)nccc12` the outcome was “inactive”. With `C[C@@H]1CC[C@@H](c2ccoc2)N2C[C@@]3(CC[C@@H]12)CS[C@@]1(CC[C@H]2[C@H](C)CC[C@@H](c4ccoc4)N2[C@@H]1O)C3` the outcome was “inactive”. For `CO[C@@H](/C=C/CC/C=C/C(=O)O)[C@@H](O)[C@H](C)[C@@H](O)/C(C)=C/[C@H](C)C(=O)CCCC1CC(=O)NC(=O)C1`, the outcome was “inactive”. With `CCN1C[C@]2(C)CC[C@H](O)[C@]34C1C(C[C@H]23)[C@@]12CC[C@H](CC14)[C@](O)(COC(=O)c1ccc(OC)c(OC)c1)[C@H]2O` (stereo partly specified) the outcome was “inactive”. With `CC[C@@H]1CN2CC[C@@]3(O)C(=Nc4cccc(OC)c43)[C@@H]2C[C@@H]1/C(=C\OC)C(=O)OC` the outcome was “inactive”. For `CN1C(=O)[C@]23CC4C(C)(C)[C@@]5(C[C@@]41CN2CC[C@@]3(C)O)C(=O)Nc1c5ccc2c1OC=CC(C)(C)O2` (stereo partly specified), the outcome was “inactive”. With `CCC[C@H]1CC[C@H]2[C@H](C)CCC[C@H]2N1` the outcome was “inactive”. For `CO[C@H](c1ccccc1)[C@H]1NC(=O)C(C)NC(=O)C(C[C@@H](C)CO)N(C)C(=O)[C@@H](C(O)c2cn(C(C)(C)C3CO3)c3ccccc23)NC(=O)C(C(C)C=C(C)C)NC(=O)C(CC(C)C)N(C)C(=O)C(C(C)C)NC1=O` (stereo partly specified), the outcome was “inactive”. In the case of `CNCCc1ccc(O)cc1`, the outcome is reported as “inactive”. For `CC=C1CN(C=O)[C@H]2C[C@@H]1[C@@H](C(=O)OC)[C@@]13CCOC21Nc1ccccc13` (stereo partly specified), the outcome was “inactive”. With `CCN1C[C@]2(C)CC[C@@H](O)[C@]34C1[C@H](C[C@H]23)C12CCC(CC14)[C@](O)(CO)[C@H]2O` (stereo partly specified) the outcome was “inactive”. For `CN(C)Cc1c[nH]c2ccccc12`, the outcome was “inactive”. In the case of `C[C@]12CC(O)C3[C@@H](CCC4C[C@@H](O)CC[C@@]43CO)[C@@]1(O)CCC2C1=CC(=O)OC1` (stereo partly specified), the outcome is reported as “inactive”. With `CC[N@@+]1([O-])C[C@]2(C)CC[C@@H](O)[C@@]34C5C[C@H]6CC[C@@]5(C(C[C@H]23)C41)[C@H](O)[C@@]6(O)CO` (stereo partly specified) the outcome was “inactive”.
